{"source": "the supplement of paper PMC13380429"}
{"tested_on": "Vero E6 infected with SARS-CoV-2", "assay": "inhibition of SARS-CoV-2 cytopathic effect; higher = more antiviral protection, active = above 15", "details": "100 nM; 48 h"}
{"smiles": "CC1(N2CCC(n3c([C@@H]4CCCNC4)nc4ccccc43)CC2)CCCCCCC1", "inhibition of SARS-CoV-2 cytopathic effect": "-0.65% (inactive)"}
{"smiles": "CCCCNc1nc(N)c2[nH]c(=O)n(Cc3ccc(OCCN(C)C)nc3)c2n1", "inhibition of SARS-CoV-2 cytopathic effect": "2.36% (inactive)"}
{"smiles": "COc1ccc([C@@H]2CC(=O)c3c(O)cc(O[C@@H]4O[C@H](CO[C@@H]5O[C@@H](C)[C@H](O)[C@@H](O)[C@H]5O)[C@@H](O)[C@H](O)[C@H]4O)cc3O2)cc1O", "note": "[hesperidin]", "inhibition of SARS-CoV-2 cytopathic effect": "0.86% (inactive)"}
{"smiles": "O=C(CSc1nc2c(c(=O)n1-c1ccccc1)SCC2)Nc1ccc(-c2ccccc2)cn1", "inhibition of SARS-CoV-2 cytopathic effect": "3.88% (inactive)"}
{"smiles": "CCC/C=C1\\OC(=O)C2=C1CCC=C2", "note": "[ligustilide]", "inhibition of SARS-CoV-2 cytopathic effect": "8.75% (inactive)"}
{"smiles": "C#CCN1C(C)=C(C(=O)OC)C(c2cccc([N+](=O)[O-])c2)C(C(=O)OCC)=C1C", "note": "(configuration not stated)", "inhibition of SARS-CoV-2 cytopathic effect": "0.36% (inactive)"}
{"smiles": "O=C(O)c1cc(-c2ccc(F)cc2F)ccc1O", "note": "[diflunisal]", "inhibition of SARS-CoV-2 cytopathic effect": "2.12% (inactive)"}
{"smiles": "CCO[C@H]1O[C@@H]2O[C@@]3(C)CC[C@H]4[C@H](C)CC[C@@H]([C@H]1C)[C@@]24OO3", "note": "[artemotil]", "inhibition of SARS-CoV-2 cytopathic effect": "1.56% (inactive)"}
{"smiles": "CC(C)(C)c1ccc2cc(C#N)c(C#N)cc2c1", "inhibition of SARS-CoV-2 cytopathic effect": "-1.56% (inactive)"}
{"smiles": "CCOC(=O)c1cc(C#N)c(N2CCC(C(=O)NS(=O)(=O)Cc3ccccc3)CC2)nc1C", "inhibition of SARS-CoV-2 cytopathic effect": "0.44% (inactive)"}
{"smiles": "O=C(c1cn(Cc2cncn2Cc2ccc(Br)cc2)cc1-c1cccc2ccccc12)N1CCOCC1", "inhibition of SARS-CoV-2 cytopathic effect": "-1.58% (inactive)"}
{"smiles": "c1ccc(Oc2nc(NC3CCCCC3)c3[nH]cnc3n2)cc1", "inhibition of SARS-CoV-2 cytopathic effect": "-1.37% (inactive)"}
